Measured values taken from PubChem BioAssay (Tox21).
Where “and” joins values, the source holds several entries; their conditions need not be identical. Identical values can stand only once. Results filed as inconclusive are left out. Calls of active or inactive are those of the source. Calls follow the shape of the dose curve; as a rule, active = well fitted curve in the direction sought with a large enough effect in the repeat runs; inconclusive = weak or mixed curves; inactive = no such curve, though single readings can be large; an effect the other way counts as inactive or inconclusive.

Assays:
[1] = Caspase-3/7 induction in HepG2 cells by small molecules, qHTS assay (AID 1346978); also: nearly all actives have a fitted effect of over 15% in size; also: potency is read from the fitted curve at half-maximal effect
Summary of the method: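 Wild-type HepG2 cells (2,000/well) were settled 5 h at 37 C, 5% CO2, then exposed to compounds in DMSO for 17 h. Caspase-3/7 activity was read by luminescence 30 min after adding Caspase-Glo 3/7 reagent at room temperature.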

[2] = Caspase-3/7 induction in CHO-K1 cells by small molecules, qHTS cell viability counter screen (AID 1346979); also: nearly all actives have a fitted effect of over 35% in size; also: potency is read from the fitted curve at half-maximal effect
Summary of the method: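 Following a 5hr settling period, CHO-K1 cells at 1,500 per well received DMSO-dissolved compounds. Cell viability was quantified 16hr later by CellTiter-Fluor fluorescence, measured after 1hr with reagent at 37C.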

[3] = Caspase-3/7 induction in CHO-K1 cells by small molecules, qHTS assay (AID 1346980); also: nearly all actives have a fitted effect of over 15% in size
Summary of the method: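 Wild-type cells were seeded at 1,500 per well and settled 5 hr at 37 C, 5% CO2, then exposed to DMSO-dissolved compounds for 17 hr. Caspase-Glo 3/7 reagent was added, and luminescence was read after 30min at room temperature.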

[4] = Caspase-3/7 induction in HepG2 cells by small molecules, qHTS cell viability counter screen (AID 1346981); also: nearly all actives have a fitted effect of over 30% in size; also: potency is read from the fitted curve at half-maximal effect; as to activity change, negative = cytotoxicity: series mostly up to about 92 µM
Summary of the method: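 Viability determined by CellTiter-Fluor fluorescence in HepG2 wells also used for the luminescent Caspase-Glo 3/7 read. Compounds were present for 16 hr at 37 C, 5% CO2 before reagent addition.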

[5] = target: Nuclear receptor subfamily 1 group I member 2 (Homo sapiens) (UniProt O75469); experiment: Human pregnane X receptor (PXR) small molecule agonists, qHTS assay (AID 1346982); also: nearly all actives have a fitted effect of over 35% in size; also: potency is read from the fitted curve at half-maximal effect
Summary of the method: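 Compound-induced hPXR transactivation of a CYP3A4 luciferase reporter was scored in HepG2 PXR-Luc cells over 24 hr at 37 C, 5% CO2, by luminescence.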

[6] = target: Cytochrome P450 2D6 (Homo sapiens) (UniProt P10635); experiment: Cytochrome P450 Family 2 Subfamily D Member 6 (CYP2D6) small molecule antagonists: luciferase reporter qHTS assay (AID 1671196); also: nearly all actives have a fitted effect of over 50% in size; also: potency is read from the fitted curve at half-maximal effect; as to activity change, negative = inhibition: series mostly up to about 120 µM
Summary of the method: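 Each well received CYP2D6 with its proluciferin substrate and chemical, sat 10 min, then got NADPH regeneration solution for 1 h at room temperature. Luminescence in RLU served as the activity measure.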

[7] = target: Cytochrome P450 2C19 (Homo sapiens) (UniProt P33261); experiment: Cytochrome P450 Family 2 Subfamily C Member 19 (CYP2C19) small molecule antagonists: luciferase reporter qHTS assay (AID 1671197); also: nearly all actives have a fitted effect of over 65% in size; also: potency is read from the fitted curve at half-maximal effect; as to activity change, negative = inhibition: series mostly up to about 120 µM
Summary of the method: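 First, compounds are pinned into enzyme-substrate mix and held 10 min at room temperature. Second, NADPH regeneration solution is added and plates incubate 1 h at 37C. Third, detection reagent is added and luminescence read after 20 min.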

[8] = target: Cytochrome P450 2C9 (Homo sapiens) (UniProt P11712); experiment: Cytochrome P450 Family 2 Subfamily C Member 9 (CYP2C9) small molecule antagonists: luciferase reporter qHTS assay (AID 1671198); also: nearly all actives have a fitted effect of over 50% in size; also: potency is read from the fitted curve at half-maximal effect; as to activity change, negative = inhibition: series mostly up to about 120 µM
Summary of the method: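 CYP2C9 activity was measured with a P450-Glo proluciferin substrate. Enzyme–substrate mix was held with compound for 10 min at room temperature, then NADPH regeneration solution was added for 1 h at 37C. Luciferin product was read as luminescence.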

[9] = target: Nuclear receptor subfamily 1 group I member 2 (Rattus norvegicus) (UniProt Q9R1A7); experiment: Rat pregnane X receptor (rPXR) activation by small molecules, qHTS assay (AID 1346983); details: rPXR luciferase reporter cells, One-Glo luminescence, 24 h; max activation: stronger effect = higher value; also: nearly all actives have a fitted effect of over 20% in size
Summary of the method: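 Cell-based rPXR luciferase reporter assay, 2,000 cells per well, rested 5hr at 37 C before compound addition in DMSO, then 24 hr at 37 C. One-Glo reagent was added and luminescence read after 30 min at room temperature.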

[10] = target: Nuclear receptor subfamily 1 group I member 2 (Homo sapiens) (UniProt O75469); experiment: CYP3A4 induction through human pregnane X receptor (PXR) by small molecules, qHTS assay (AID 1346984); also: nearly all actives have a fitted effect of over 40% in size; also: potency is read from the fitted curve at half-maximal effect
Summary of the method: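 Readings come from a luciferase reporter: DPX-2 cells, which are HepG2 cotransfected with PXR and a CYP3A4-promoter construct, were exposed to test compounds for 24 h at 37C before One-Glo detection.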
% is scaled to controls: 0 for no effect and ±100 for the full control effect.

Chain of Cytochrome P450 2C19 (Homo sapiens) (P33261 whole entry, looked up): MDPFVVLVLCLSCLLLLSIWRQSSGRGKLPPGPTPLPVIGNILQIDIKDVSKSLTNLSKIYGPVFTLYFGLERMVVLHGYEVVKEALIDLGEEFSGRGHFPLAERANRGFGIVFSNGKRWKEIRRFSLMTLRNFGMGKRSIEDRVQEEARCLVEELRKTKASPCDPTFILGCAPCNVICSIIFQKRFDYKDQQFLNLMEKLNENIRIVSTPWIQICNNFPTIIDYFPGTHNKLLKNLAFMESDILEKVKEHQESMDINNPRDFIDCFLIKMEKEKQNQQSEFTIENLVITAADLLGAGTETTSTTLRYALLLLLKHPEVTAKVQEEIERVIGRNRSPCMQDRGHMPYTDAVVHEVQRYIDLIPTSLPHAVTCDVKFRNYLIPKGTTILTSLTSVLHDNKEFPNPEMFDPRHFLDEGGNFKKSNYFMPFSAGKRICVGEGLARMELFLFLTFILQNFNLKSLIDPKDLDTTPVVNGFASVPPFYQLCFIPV
Chain of Nuclear receptor subfamily 1 group I member 2 (Homo sapiens) (O75469 whole entry, looked up): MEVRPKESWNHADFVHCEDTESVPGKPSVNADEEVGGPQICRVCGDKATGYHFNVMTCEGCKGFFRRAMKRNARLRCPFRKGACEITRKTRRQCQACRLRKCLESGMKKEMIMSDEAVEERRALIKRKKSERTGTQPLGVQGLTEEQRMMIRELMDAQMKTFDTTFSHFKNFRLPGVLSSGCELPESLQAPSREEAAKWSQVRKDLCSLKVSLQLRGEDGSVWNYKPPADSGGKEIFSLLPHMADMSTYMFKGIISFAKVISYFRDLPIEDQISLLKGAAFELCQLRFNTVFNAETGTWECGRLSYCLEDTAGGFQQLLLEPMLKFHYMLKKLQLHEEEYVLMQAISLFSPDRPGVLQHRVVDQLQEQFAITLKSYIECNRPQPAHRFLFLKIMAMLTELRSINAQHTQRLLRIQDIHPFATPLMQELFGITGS
Chain of Cytochrome P450 2C9 (Homo sapiens) (P11712 whole entry, looked up): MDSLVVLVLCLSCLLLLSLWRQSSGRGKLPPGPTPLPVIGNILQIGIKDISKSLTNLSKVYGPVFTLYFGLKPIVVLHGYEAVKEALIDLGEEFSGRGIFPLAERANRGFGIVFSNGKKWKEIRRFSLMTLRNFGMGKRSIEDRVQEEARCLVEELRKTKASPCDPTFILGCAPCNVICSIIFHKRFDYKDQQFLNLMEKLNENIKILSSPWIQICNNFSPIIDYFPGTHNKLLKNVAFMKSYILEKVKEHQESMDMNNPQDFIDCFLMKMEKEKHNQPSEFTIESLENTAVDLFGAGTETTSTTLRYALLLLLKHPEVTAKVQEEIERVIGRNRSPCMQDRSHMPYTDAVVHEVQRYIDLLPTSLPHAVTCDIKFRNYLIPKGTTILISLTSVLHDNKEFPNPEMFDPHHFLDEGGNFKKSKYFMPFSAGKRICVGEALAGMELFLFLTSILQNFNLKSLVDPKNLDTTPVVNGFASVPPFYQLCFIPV
Chain of Nuclear receptor subfamily 1 group I member 2 (Rattus norvegicus) (Q9R1A7 whole entry, looked up): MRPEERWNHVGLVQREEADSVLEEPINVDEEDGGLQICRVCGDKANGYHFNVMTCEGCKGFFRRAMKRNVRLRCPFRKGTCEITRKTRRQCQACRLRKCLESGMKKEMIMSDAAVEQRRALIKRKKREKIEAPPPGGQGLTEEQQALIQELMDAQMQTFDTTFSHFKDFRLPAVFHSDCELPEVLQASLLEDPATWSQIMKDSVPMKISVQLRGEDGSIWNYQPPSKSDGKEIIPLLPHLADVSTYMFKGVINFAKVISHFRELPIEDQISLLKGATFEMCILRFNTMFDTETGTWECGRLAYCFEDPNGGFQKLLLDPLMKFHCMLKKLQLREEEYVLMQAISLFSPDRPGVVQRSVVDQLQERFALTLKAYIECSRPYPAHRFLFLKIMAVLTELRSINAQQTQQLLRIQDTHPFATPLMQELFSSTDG
Chain of Cytochrome P450 2D6 (Homo sapiens) (P10635 whole entry, looked up): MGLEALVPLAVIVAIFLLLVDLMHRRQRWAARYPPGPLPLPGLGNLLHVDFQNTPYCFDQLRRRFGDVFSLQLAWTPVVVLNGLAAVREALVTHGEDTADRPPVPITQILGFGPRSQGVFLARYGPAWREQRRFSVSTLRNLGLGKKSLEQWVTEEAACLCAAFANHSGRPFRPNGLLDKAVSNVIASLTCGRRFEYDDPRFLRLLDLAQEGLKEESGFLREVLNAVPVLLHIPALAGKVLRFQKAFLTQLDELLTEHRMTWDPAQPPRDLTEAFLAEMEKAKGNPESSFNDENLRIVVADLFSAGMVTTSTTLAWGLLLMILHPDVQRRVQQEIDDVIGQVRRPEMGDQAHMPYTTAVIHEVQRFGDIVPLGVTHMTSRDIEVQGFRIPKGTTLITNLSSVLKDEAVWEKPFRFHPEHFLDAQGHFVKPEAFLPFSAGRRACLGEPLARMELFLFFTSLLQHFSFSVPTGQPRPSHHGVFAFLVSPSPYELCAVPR

CN1[C@@H]2CC[C@@H]1CC(OC(=O)C(CO)c1ccccc1)C2 (stereo partly drawn)
inactive: Potency [1] | Potency [2] | Potency [3] | Potency [4]

CCc1cccc(C)c1
inactive: Potency [1] | Potency [2] | Potency [3] | Potency [4] | Potency [5] | Potency [6] | Potency [7] | Potency [8]

CC(C)c1ccccc1N
active: Potency [5] 61.1 µM | Potency [7] 39.9 µM
inactive: Potency [1] | Potency [2] | Potency [3] | Potency [4] | Potency [6]

CC(=O)Oc1ccc(C2(c3ccc(OC(C)=O)cc3)C(=O)Nc3ccccc32)cc1
active: Potency [7] 11 µM | Potency [8] 5.49 µM
inactive: Potency [1] | Potency [2] | Potency [3] | Potency [4] | Potency [5] | max activation [9] -4.61% and -2.34% | Potency [10] | Potency [6]

O=S(=O)(O)c1cc(S(=O)(=O)O)c2ccc3c(S(=O)(=O)O)cc(S(=O)(=O)O)c4ccc1c2c43
inactive: caspase activation [1] 0.784% [at 19 µM] | activity change, negative = cytotoxicity [2] 5.57% [at 19 µM] | caspase-3/7 activation [3] -0.007% [at 19 µM] | activity change, negative = cytotoxicity [4] 6.28% [at 19 µM] | activation [5] -3.44% [at 19 µM] | activity change, negative = inhibition [6] -11.8% [at 23.6 µM] | activity change, negative = inhibition [7] -18.9% [at 23.6 µM] | activity change, negative = inhibition [8] -1.93% [at 23.6 µM]

CCOB(OCC)OCC
inactive: Potency [1] | Potency [2] | Potency [3] | Potency [4] | Potency [5] | Potency [6] | Potency [7] | Potency [8]

CCCCCCCCCCCC(=O)N(CC)CC
active: Potency [5] 21.7 µM | Potency [8] 50.2 µM
inactive: Potency [1] | Potency [2] | Potency [3] | Potency [4] | Potency [6] | Potency [7]

CN(C)c1ccc(N=Nc2ccccc2C(=O)O)cc1
active: Potency [2] 9.69 µM | Potency [4] 54.5 µM | Potency [5] 21.7 µM | Potency [6] 39.9 µM | Potency [7] 35.6 µM | Potency [8] 31.7 µM
inactive: Potency [1] | Potency [3]

Nc1ncnc2c1ncn2[C@@H]1O[C@H](COP(=O)(O)O)[C@@H](O)[C@H]1O
inactive: Potency [1] | Potency [2] | Potency [3] | Potency [4] | Potency [5] | max activation [9] -2.61% | Potency [10] | Potency [6] | Potency [7] | Potency [8]

CO[C@H]1C=CO[C@@]2(C)Oc3c(C)c(O)c4c(O)c(cc(O)c4c3C2=O)NC(=O)/C(C)=C\C=C/[C@H](C)[C@H](O)[C@@H](C)[C@@H](O)[C@@H](C)[C@H](OC(C)=O)[C@@H]1C
active: Potency [2] 19.5 µM | Potency [4] 61.6 µM | Potency [5] 7.75 µM | Potency [6] 35.8 µM | Potency [7] 20.2 µM | Potency [8] 10.1 µM
inactive: Potency [1] | Potency [3] | max activation [9] -1.49% | Potency [10]

Cc1cc(C)c(C=O)c(C)c1
active: Potency [5] 43.3 µM
inactive: Potency [1] | Potency [2] | Potency [3] | Potency [4]

CN(Cc1cc(Br)cc(Br)c1N)C1CCCCC1
active: Potency [5] 13.3 µM | Potency [10] 14.1 µM | Potency [6] 0.0078 µM | Potency [7] 4.36 µM
inactive: Potency [1] | Potency [2] | Potency [3] | Potency [4] | max activation [9] -3.03%

NC(=O)C(=O)N/N=C/c1ccc([N+](=O)[O-])o1
inactive: Potency [1] | Potency [3] | Potency [4] | Potency [5] | max activation [9] -0.701% | Potency [10] | Potency [6] | Potency [7]
active: Potency [2] 23.7 µM

Oc1c(Br)cc(Br)c2cccnc12
inactive: Potency [1] | Potency [3] | Potency [4] | max activation [9] -2.52% | Potency [6] | Potency [7]
active: Potency [2] 23.7 µM | Potency [5] 29.8 µM | Potency [10] 1 µM

CCc1cccc(CC)c1N(COC)C(=O)CS(=O)(=O)O
inactive: Potency [1] | Potency [2] | Potency [3] | Potency [4] | Potency [5] | Potency [6] | Potency [7]

C=C(C)CCCC
inactive: Potency [1] | Potency [2] | Potency [3] | Potency [4] | Potency [5] | Potency [6] | Potency [7] | Potency [8]

CCCCCCCC/C=C/CCCOC(C)=O
inactive: Potency [1] | Potency [2] | Potency [3] | Potency [4] | Potency [5] | Potency [6]
active: Potency [7] 31.7 µM

CCN(CC)CCCN(c1ccccc1)C1Cc2ccccc2C1
inactive: Potency [1] | Potency [2] | Potency [3] | Potency [4] | Potency [5] | max activation [9] -18.4% | Potency [10] | Potency [8]
active: Potency [6] 0.389 µM

CCCCOc1ccc(C(=O)CCN2CCCCC2)cc1
inactive: Potency [1] | Potency [3] | Potency [4] | max activation [9] -1.67% | Potency [10]
active: Potency [2] 29.8 µM | Potency [5] 6.68 µM | Potency [6] 5.49 µM | Potency [8] 17.4 µM

CCOC(=O)N1CCC(=C2c3ccc(Cl)cc3CCc3cccnc32)CC1
inactive: Potency [1] | Potency [3]
active: Potency [2] 43.3 µM and 26.6 µM | Potency [4] 54.5 µM

[O]=[Zr]
inactive: Potency [1] | Potency [2] | Potency [3] | Potency [4] | Potency [5]

CCOC(=O)COc1ccc(C)cc1
inactive: Potency [1] | Potency [2] | Potency [3] | Potency [4] | Potency [5] | Potency [6] | Potency [7]

CCCCCCCCCCCCOC(=O)c1cc(O)c(O)c(O)c1
active: Potency [1] 60.9 µM and 68.6 µM | Potency [2] 9.65 µM and 7.7 µM | Potency [4] 60.9 µM | Potency [5] 24.2 µM and 21.7 µM | Potency [6] 28.2 µM and 31.7 µM | Potency [7] 25.1 µM and 20 µM | Potency [8] 9.99 µM and 28.3 µM
inactive: Potency [3]

CCOCOCC
inactive: Potency [1] | Potency [2] | Potency [3] | Potency [4] | Potency [5] | Potency [6] | Potency [7] | Potency [8]

CC(C)=CCCC(C)CCOC(=O)C(C)C (stereo not drawn)
active: Potency [7] 79.6 µM
inactive: Potency [1] | Potency [2] | Potency [3] | Potency [4] | Potency [5] | Potency [6]

CC(C)(C)C1=CC(=O)C=C(C(C)(C)C)C1=O
active: Potency [7] 3.17 µM
inactive: Potency [1] | Potency [2] | Potency [3] | Potency [4] | Potency [5] | Potency [6]

O=C1c2c(O)ccc(O)c2C(=O)c2c(NCCNCCO)ccc(NCCNCCO)c21
inactive: Potency [3]
active: Potency [1] 4.22 µM | Potency [2] 10.6 µM | Potency [4] 11.9 µM
